The supplement of paper PMC11732987, “Enantioselective OTUD7B fragment discovery through chemoproteomics screening and high-throughput optimisation” (Communications Chemistry, 2025)

Columns and labels:
Test in all cases: log2 ratio of Biotin-Ahx-Ub-VS probe labelling (fragment/DMSO); higher = less target engagement (more negative = stronger competition), active = hit call of the paper (q ≤ 0.05, log2 ratio ≤ -1)
Conditions in all cases: compound concentration: 200 uM; treatment time: 3 h
[1] = biological target: T1, USP19 (UniProt O94966)
T1 sequence (whole entry): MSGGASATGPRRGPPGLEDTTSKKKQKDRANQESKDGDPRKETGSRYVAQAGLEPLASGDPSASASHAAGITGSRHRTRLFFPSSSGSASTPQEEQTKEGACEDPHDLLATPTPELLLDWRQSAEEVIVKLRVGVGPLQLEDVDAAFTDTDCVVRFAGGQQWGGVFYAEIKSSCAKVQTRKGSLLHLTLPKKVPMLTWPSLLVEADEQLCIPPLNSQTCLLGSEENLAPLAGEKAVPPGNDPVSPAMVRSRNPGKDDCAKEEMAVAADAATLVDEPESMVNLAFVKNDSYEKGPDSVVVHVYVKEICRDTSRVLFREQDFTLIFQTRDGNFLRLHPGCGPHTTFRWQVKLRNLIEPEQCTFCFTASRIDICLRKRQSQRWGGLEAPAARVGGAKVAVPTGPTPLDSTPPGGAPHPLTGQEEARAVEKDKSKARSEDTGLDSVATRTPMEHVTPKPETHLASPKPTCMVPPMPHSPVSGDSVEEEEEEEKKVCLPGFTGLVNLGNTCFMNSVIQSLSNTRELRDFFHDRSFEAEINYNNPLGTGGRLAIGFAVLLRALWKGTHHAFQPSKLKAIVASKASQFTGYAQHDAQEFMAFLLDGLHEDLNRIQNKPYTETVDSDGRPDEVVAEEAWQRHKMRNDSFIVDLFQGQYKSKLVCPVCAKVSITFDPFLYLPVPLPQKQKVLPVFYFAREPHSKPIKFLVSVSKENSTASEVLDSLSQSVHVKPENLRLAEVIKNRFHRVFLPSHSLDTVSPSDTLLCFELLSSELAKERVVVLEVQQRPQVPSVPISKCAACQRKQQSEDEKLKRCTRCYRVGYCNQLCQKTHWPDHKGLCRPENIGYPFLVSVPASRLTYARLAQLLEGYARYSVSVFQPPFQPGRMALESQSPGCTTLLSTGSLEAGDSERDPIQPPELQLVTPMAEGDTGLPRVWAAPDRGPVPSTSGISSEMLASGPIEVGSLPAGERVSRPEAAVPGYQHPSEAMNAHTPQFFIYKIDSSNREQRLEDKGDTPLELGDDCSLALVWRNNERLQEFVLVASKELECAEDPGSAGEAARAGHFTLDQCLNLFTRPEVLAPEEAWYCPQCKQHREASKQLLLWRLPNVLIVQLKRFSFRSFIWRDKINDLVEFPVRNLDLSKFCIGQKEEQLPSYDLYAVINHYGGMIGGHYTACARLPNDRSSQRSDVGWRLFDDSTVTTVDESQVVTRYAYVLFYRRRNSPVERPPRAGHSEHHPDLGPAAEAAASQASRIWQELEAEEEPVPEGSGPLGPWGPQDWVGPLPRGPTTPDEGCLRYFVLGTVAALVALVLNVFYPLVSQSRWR
How it was run: (§1)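 Triplicate samples of HEK293T lysate, 495 µg each, received fragment at 200 µM or vehicle for 3 h, followed by Biotin-Ahx-Ub-VS (0.5 µM final) for 1 h. After NeutrAvidin enrichment of labelled DUBs and LysC/trypsin digestion, peptides were run by diaPASEF LC-MS/MS. The values are average log2 fragment/vehicle ratios from global-median-normalised Spectronaut label-free quantities, tested by unpaired t-test on proteins having ≥2 unique peptides.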

[2] = biological target: T2, USP22 (UniProt Q9UPT9)
T2 sequence (whole entry): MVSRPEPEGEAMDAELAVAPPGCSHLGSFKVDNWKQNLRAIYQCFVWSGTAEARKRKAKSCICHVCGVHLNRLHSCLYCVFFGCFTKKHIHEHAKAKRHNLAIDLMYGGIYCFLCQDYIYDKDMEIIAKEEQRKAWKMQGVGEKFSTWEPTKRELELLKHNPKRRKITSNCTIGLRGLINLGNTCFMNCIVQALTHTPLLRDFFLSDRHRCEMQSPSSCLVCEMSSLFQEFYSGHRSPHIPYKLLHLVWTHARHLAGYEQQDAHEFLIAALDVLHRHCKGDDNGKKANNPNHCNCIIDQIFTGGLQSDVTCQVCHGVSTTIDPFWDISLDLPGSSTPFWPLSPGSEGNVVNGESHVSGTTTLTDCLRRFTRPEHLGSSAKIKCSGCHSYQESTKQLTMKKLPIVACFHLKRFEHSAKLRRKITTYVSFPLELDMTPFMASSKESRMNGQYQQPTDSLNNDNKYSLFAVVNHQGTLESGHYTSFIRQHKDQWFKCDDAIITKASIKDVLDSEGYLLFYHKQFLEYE
How it was run: as §1

[3] = biological target: USP24 (UniProt Q9UPU5)
How it was run: as §1

[4] = biological target: T3, USP25 (UniProt Q9UHP3)
T3 sequence (whole entry): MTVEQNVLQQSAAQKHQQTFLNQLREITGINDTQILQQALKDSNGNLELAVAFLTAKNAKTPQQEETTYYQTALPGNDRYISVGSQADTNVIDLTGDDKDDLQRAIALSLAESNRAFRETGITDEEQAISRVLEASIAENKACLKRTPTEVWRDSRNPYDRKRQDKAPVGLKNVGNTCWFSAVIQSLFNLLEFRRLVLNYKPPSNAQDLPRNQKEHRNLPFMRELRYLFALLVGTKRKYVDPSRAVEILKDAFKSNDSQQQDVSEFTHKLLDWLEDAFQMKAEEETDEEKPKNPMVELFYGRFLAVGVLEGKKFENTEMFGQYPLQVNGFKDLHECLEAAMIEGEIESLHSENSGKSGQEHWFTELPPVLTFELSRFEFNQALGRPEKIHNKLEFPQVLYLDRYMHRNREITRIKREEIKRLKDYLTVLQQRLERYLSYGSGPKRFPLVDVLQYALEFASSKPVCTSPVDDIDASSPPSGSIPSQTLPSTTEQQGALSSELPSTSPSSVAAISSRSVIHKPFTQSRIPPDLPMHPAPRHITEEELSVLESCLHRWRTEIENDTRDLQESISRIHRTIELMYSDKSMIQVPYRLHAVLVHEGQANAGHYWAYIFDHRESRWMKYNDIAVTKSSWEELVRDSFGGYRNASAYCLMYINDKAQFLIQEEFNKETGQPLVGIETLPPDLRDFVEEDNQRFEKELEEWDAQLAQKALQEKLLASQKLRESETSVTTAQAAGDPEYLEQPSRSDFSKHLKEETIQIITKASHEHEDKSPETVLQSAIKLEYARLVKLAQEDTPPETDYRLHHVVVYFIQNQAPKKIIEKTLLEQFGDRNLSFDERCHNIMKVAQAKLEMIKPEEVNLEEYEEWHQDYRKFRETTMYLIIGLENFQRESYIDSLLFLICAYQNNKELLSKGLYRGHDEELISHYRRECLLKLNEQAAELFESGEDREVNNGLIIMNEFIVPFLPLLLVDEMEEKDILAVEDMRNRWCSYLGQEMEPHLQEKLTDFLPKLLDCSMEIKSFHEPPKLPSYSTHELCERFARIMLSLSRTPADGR
How it was run: as §1

[5] = biological target: T4, USP28 (UniProt Q96RU2)
T4 sequence (whole entry): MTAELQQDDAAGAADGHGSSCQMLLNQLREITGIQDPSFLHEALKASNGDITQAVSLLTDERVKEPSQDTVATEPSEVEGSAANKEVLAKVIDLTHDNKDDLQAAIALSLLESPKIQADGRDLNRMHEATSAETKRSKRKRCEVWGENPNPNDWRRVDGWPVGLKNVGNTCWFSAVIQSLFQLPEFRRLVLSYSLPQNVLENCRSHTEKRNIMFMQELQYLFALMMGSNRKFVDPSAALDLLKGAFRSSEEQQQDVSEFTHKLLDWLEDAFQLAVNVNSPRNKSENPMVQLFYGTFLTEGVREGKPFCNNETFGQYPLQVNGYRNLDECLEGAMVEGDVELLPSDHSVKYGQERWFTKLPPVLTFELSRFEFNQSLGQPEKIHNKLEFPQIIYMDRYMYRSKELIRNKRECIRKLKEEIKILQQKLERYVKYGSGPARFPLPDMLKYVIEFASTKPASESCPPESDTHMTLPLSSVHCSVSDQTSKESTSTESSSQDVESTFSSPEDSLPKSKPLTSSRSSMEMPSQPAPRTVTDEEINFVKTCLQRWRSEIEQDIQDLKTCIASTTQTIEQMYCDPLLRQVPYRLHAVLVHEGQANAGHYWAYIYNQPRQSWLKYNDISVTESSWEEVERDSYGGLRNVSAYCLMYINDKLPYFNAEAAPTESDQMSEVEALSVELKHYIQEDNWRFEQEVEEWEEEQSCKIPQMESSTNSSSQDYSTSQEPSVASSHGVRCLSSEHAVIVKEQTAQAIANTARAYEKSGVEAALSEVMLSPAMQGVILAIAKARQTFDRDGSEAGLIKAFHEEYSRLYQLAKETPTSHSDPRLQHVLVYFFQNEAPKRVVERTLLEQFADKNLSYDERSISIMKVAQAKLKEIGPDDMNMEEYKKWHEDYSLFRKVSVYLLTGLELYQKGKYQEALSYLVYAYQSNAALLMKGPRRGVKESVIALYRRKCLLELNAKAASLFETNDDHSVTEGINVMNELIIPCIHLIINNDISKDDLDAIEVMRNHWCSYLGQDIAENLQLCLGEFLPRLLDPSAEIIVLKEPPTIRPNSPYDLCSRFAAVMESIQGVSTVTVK
How it was run: as §1

Measured: log2 ratio of Biotin-Ahx-Ub-VS probe labelling

USP24, sequence (Q9UPU5 whole entry): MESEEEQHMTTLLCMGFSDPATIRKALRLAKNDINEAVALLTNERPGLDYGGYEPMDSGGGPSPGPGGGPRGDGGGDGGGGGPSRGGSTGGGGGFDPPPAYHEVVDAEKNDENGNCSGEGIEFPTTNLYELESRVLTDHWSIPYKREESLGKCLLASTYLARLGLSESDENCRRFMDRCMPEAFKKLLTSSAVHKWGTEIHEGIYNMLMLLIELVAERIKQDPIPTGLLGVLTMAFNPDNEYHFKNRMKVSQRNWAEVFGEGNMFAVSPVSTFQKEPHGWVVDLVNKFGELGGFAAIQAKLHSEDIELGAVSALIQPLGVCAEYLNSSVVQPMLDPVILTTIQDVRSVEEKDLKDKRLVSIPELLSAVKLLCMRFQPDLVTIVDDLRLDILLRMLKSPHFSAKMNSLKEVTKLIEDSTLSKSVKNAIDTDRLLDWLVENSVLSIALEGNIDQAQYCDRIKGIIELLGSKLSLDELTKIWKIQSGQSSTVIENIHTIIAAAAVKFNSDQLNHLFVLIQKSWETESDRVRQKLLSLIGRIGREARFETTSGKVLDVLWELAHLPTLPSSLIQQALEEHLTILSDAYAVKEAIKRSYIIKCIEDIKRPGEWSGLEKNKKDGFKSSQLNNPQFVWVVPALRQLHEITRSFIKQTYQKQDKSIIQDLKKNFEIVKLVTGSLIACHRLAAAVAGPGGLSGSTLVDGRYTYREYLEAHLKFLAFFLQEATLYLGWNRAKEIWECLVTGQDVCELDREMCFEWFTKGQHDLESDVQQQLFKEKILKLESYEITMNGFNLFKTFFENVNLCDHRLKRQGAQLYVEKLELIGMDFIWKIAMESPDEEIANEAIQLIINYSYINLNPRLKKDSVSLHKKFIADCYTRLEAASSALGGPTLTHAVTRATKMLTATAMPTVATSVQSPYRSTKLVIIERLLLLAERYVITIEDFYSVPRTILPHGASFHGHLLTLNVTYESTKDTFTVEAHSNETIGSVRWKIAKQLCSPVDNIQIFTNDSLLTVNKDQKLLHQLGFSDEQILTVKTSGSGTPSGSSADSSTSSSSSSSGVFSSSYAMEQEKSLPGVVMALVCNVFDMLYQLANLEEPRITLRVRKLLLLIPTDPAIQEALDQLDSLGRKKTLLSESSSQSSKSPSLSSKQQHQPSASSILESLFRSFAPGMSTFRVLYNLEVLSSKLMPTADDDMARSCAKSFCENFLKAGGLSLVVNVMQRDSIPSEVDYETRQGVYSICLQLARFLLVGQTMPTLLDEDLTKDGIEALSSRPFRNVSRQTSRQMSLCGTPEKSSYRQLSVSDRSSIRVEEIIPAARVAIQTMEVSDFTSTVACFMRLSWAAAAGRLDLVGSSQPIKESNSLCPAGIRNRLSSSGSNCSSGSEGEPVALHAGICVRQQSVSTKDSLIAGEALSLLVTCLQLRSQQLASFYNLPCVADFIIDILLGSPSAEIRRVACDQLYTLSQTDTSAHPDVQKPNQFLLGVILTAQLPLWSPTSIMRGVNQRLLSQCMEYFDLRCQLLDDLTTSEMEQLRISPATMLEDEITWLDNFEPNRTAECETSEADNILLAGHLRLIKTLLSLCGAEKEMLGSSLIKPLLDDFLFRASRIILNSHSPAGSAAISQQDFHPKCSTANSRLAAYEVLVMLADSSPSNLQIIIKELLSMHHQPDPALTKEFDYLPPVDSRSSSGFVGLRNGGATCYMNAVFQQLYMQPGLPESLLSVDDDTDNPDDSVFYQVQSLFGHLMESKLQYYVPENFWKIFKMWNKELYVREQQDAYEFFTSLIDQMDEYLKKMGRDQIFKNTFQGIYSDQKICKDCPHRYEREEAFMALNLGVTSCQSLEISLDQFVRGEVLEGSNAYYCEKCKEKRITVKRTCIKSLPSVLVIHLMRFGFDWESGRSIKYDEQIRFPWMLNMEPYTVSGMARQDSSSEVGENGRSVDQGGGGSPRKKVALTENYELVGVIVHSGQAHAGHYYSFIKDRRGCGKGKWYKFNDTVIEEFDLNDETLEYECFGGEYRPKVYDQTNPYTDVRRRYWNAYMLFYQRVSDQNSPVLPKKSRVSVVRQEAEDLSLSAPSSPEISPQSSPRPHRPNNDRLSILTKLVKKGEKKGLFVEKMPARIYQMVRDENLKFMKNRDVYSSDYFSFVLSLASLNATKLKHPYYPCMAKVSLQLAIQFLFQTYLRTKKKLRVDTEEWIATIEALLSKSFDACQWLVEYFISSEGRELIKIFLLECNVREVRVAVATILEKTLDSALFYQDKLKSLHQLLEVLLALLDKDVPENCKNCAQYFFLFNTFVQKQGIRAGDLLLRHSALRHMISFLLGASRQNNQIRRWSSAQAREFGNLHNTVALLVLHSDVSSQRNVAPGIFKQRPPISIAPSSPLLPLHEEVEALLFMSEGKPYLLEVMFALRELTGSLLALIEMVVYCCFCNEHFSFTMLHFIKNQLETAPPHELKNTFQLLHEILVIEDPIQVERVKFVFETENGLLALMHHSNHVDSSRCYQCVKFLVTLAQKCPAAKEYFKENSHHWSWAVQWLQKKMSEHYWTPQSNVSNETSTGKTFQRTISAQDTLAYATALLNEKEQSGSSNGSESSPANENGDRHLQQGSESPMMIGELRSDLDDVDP

Cl.O=C(CCl)N1CC(c2ccc(Br)cn2)C1
inactive: [1] -0.658 | [2] -0.346 | [3] -0.76 | [4] -0.491 | [5] -0.738
